# Results taken from PubChem BioAssay (Tox21).
# Inconclusive results are not listed. Where a call stands in place of a potency, no number is given. Unmarked numbers belong to inactive results. Activity calls are given as the source filed them. Unless noted, calls come from the whole dose curve; as a rule, active = well fitted curve in the direction sought with a large enough effect in the repeat runs; inconclusive = weak or mixed curves; inactive = no such curve, though single readings can be large; an effect the other way counts as inactive or inconclusive.
# What was measured:
# [1] = target: Luciferin 4-monooxygenase (Photinus pyralis) (UniProt P08659); assay: qHTS assay to identify small molecule inhibitors of firefly luciferase (AID 1224835); note: nearly all actives have a fitted effect of over 25% in size; note: potency is the fitted concentration of half-maximal effect
# Procedure, shortened: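 Biochemical qHTS: compounds run as interplate titrations against purified firefly enzyme, with D-luciferin and ATP each at its KM concentration. Light output recorded by CCD imaging.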
# [2] = qHTS assay to identify small molecule agonists of the constitutive androstane receptor (CAR) signaling pathway - cell viability counter screen (AID 1224836); note: nearly all actives have a fitted effect of over 45% in size; note: potency is the fitted concentration of half-maximal effect; for viability change, negative = cytotoxic: series mostly up to about 92 µM
# Procedure, shortened: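 HepG2-CYP2B6-hCAR, 2500 cells/well, 4 h pre-incubation; cpd 15 conc + PK11195 0.75 uM final; 23 h, 37 C/5% CO2; CellTiter-Fluor, fluorescence.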
# [3] = target: Nuclear receptor subfamily 1 group I member 3 (Homo sapiens) (UniProt Q14994); assay: qHTS assay to identify small molecule antagonists of the constitutive androstane receptor (CAR) signaling pathway (AID 1224838); note: nearly all actives have a fitted effect of over 40% in size; note: potency is the fitted concentration of half-maximal effect
# Procedure, shortened: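 CITCO-stimulated (50 nM final) HepG2 cells stably transfected with hCAR and CYP2B6-2.2kb luciferase were exposed to compounds at 15 concentrations for 24 h at 37 C/5% CO2. A luciferase reagent was added and luminescence recorded after 30 min.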
# [4] = target: Nuclear receptor subfamily 1 group I member 3 (Homo sapiens) (UniProt Q14994); assay: qHTS assay to identify small molecule agonists of the constitutive androstane receptor (CAR) signaling pathway (AID 1224839); note: nearly all actives have a fitted effect of over 15% in size; note: potency is the fitted concentration of half-maximal effect;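 for activation: HepG2 cells stably carrying human CAR and a CYP2B6 luciferase reporter; series mostly up to about 92 µM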
# Procedure, shortened: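 HepG2-CYP2B6-hCAR cells, 2500/well, 4 h pre-incubation; compounds 15 conc.; PK11195 0.75 uM final; 24 h, 37 C/5% CO2; ONE-Glo luciferase read.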
# [5] = qHTS assay to identify small molecule antagonists of the estrogen related receptor signaling pathway with the pleiotropic PPARgamma coactivator (PGC) from Tox21 10K library - cell viability counter screen (AID 1224840; active = well fitted cell-killing curve with a large enough effect in the repeat runs, not every such curve was filed as active; note: nearly all actives have a fitted effect of over 40% in size)
# Procedure, shortened: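 Viability counter screen, PGC/ERR cells: 17.5 h compound exposure at 37 C, CellTiter-Fluor fluorescence endpoint.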
# [6] = qHTS assay to identify small molecule antagonists of the estrogen related receptor signaling pathway with the pleiotropic PPARgamma coactivator (PGC) from Tox21 10K library (AID 1224841; call rule not given here; note: actives are mostly falling curves and most rising ones were filed inactive; nearly all actives have a fitted effect of over 50% in size; note: potency is the fitted concentration of half-maximal effect)
# Procedure, shortened: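 In the PGC/ERR line, DMSO solutions of test chemicals are pin-delivered to 2,000 cells/well six hours after dispensing. Following eighteen hours' incubation, One-Glo reagent is added and luminescence recorded.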
# [7] = target: Thyrotropin receptor (Homo sapiens) (UniProt P16473); assay: qHTS assay to identify small molecule agonists of the thyroid stimulating hormone receptor (TSHR) signaling pathway (AID 1224843; calls by dose curve; note: nearly all actives have a fitted effect of over 45% in size)
# Procedure, shortened: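 HEK293/TSHR, 800 cells/well; cpd 30 min RT; add cAMP-d2 + anti-cAMP-cryptate, 1 h RT; fluorescence read on plate reader. 15-pt titration, n=3.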
# [8] = qHTS assay to identify small molecule agonists of the hypoxia (HIF-1) signaling pathway - cell viability counter screen (AID 1224844; calls by dose curve; note: nearly all actives have a fitted effect of over 50% in size; note: potency is the fitted concentration of half-maximal effect)
# Procedure, shortened: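 Same wells as the HIF-1 reporter screen; ME-180 cells carrying HRE-bla, 17 hr treatment at 37C; CellTiter-Glo luminescence read after 30 min at room temperature.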
# [9] = qHTS assay to identify small molecule antagonists of the constitutive androstane receptor (CAR) signaling pathway - cell viability counter screen (AID 1224837); note: nearly all actives have a fitted effect of over 45% in size; note: potency is the fitted concentration of half-maximal effect; for activity change, negative = cytotoxicity: series mostly up to about 92 µM
# Procedure, shortened: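 In quantitative HTS format, compounds at 15 concentrations were applied to HepG2 cells double-transfected with hCAR and CYP2B6-2.2kb under 50 nM CITCO stimulation; live-cell protease activity was read after 23 hr via CellTiter-Fluor.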
# [10] = qHTS assay to identify small molecule agonists of the estrogen related receptor signaling pathway with the pleiotropic PPARgamma coactivator (PGC) from Tox21 10K library (AID 1224842); note: nearly all actives have a fitted effect of over 15% in size
# Procedure, shortened: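 PGC/ERR reporter cell line, 2,000 cells per well, incubated 6 h at 37 C before 23 nL compound in DMSO was added. After 18 h at 37 C, One-Glo luminescence read following 30 min at room temperature.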
# Nuclear receptor subfamily 1 group I member 3 (Homo sapiens), sequence (Q14994 whole entry, looked up): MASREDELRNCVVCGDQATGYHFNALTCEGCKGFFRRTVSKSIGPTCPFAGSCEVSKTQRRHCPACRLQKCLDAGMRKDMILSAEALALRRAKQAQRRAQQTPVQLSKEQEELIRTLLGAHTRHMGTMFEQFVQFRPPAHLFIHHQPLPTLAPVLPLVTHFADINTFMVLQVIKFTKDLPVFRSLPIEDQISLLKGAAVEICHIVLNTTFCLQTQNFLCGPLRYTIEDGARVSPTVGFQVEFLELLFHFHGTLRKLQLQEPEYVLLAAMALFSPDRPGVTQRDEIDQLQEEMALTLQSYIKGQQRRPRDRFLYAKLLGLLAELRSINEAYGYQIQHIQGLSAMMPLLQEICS
# Thyrotropin receptor (Homo sapiens), sequence (P16473 whole entry, looked up): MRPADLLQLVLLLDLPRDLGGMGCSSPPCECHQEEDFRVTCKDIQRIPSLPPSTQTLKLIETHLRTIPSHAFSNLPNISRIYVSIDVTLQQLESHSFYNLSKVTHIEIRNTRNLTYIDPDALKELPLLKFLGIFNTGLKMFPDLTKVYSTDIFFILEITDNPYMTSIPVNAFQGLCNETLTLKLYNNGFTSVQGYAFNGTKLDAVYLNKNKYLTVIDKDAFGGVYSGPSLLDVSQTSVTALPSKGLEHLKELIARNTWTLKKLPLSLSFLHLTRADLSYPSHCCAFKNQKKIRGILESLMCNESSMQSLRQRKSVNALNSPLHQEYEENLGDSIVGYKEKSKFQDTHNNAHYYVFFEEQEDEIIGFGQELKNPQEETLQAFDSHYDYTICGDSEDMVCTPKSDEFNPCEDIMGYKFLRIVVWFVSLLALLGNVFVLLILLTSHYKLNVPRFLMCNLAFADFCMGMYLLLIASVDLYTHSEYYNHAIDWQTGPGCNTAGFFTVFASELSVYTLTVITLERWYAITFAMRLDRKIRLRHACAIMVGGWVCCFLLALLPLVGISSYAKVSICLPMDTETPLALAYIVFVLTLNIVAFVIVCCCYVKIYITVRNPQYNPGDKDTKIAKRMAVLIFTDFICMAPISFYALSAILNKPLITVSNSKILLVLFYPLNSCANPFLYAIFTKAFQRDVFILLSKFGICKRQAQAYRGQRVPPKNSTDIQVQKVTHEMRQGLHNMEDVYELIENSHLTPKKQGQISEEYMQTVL
# Luciferin 4-monooxygenase (Photinus pyralis), sequence (P08659 whole entry, looked up): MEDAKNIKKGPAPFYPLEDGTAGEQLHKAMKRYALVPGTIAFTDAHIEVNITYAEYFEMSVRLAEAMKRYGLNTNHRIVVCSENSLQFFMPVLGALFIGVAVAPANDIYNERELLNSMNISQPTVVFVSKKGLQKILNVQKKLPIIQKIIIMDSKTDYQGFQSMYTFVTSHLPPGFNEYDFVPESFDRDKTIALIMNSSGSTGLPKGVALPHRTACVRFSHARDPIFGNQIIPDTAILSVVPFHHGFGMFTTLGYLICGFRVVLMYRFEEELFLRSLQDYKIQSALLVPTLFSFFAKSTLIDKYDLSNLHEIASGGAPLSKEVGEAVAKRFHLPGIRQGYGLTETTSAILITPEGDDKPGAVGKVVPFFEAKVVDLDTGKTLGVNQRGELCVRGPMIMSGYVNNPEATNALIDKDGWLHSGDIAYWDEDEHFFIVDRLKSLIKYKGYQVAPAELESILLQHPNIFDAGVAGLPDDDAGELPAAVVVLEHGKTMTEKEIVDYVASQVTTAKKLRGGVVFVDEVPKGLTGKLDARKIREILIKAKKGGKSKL
smiles,measurement,setting,value
Cc1ccc2c(c1[N+](=O)[O-])C(=O)c1ccccc1C2=O,Potency,[1],inactive
same,Potency,[2],6.73 µM (active)
same,Potency,[3],0.673 µM (active)
same,Potency,[4],inactive
same,Potency,[5],inactive
same,Potency,[6],inactive
same,Potency,[7],inactive
same,Potency,[8],inactive
BrC(Br)C(Br)Br,Potency,[2],inactive
same,Potency,[9],inactive
same,Potency,[3],inactive
same,Potency,[4],inactive
same,Potency,[5],inactive
same,Potency,[7],inactive
same,Potency,[8],inactive
O=[N+]([O-])c1ccc2ncccc2c1,Potency,[2],inactive
same,Potency,[9],inactive
same,Potency,[3],inactive
same,Potency,[4],inactive
same,Potency,[5],inactive
same,Potency,[10],inactive
same,Potency,[7],inactive
same,Potency,[8],inactive
COc1cc(NCc2ccc3nc(N)nc(N)c3c2C)cc(OC)c1OC,Potency,[1],inactive
same,Potency,[2],inactive
same,Potency,[3],0.0266 µM (active)
same,Potency,[4],inactive
same,Potency,[5],inactive
same,Potency,[6],0.075 µM (active)
same,Potency,[10],inactive
same,Potency,[8],inactive
CNS(=O)(=O)c1cc(C(=O)N2CCC(CCN3C4CCC3CC(n3c(C)nc5ccccc53)C4)(c3cccc(F)c3)CC2)c(Cl)cc1F (centres undefined),Potency,[1],inactive
same,Potency,[9],inactive
same,Potency,[7],inactive
same,Potency,[8],3.89 µM (active)
O[C@@H](CNC[C@H](O)[C@H]1CCc2cc(F)ccc2O1)[C@@H]1CCc2cc(F)ccc2O1,Potency,[1],inactive
same,Potency,[4],inactive
same,Potency,[6],33.5 µM (active)
same,Potency,[10],inactive
same,Potency,[7],inactive
COC(=O)C1=C(C)NC(C)=C(C(=O)OC(C)(C)CN(C)CCC(c2ccccc2)c2ccccc2)C1c1cccc([N+](=O)[O-])c1 (centres undefined),Potency,[1],inactive
same,Potency,[3],inactive
same,Potency,[4],inactive
same,Potency,[6],16.8 µM (active)
same,Potency,[10],inactive
same,Potency,[7],inactive
same,Potency,[8],inactive
c1ccc(CCCc2ccncc2)cc1,Potency,[2],inactive
same,Potency,[9],inactive
same,Potency,[5],inactive
CC1=CC[C@@H]2C[C@H]1C2(C)C,"viability change, negative = cytotoxic",[2],1.82% [at 19 µM]
same,"activity change, negative = cytotoxicity",[9],-2.4% [at 19 µM]
same,"viability change, negative = cytotoxic",[5],-1.25% [at 19 µM]
same,activation,[7],21.3% [at 19 µM]
same,"activity change, negative = cytotoxicity",[8],7.49% [at 15.8 µM]
CCN(CC)C(=O)/C(C#N)=C/c1cc(O)c(O)c([N+](=O)[O-])c1,Potency,[1],inactive
same,Potency,[3],inactive
same,Potency,[4],inactive
same,Potency,[7],inactive
same,Potency,[8],inactive
CC/C=C\C/C=C\C/C=C\CCCCCCCC(=O)OCC,Potency,[1],inactive
same,Potency,[2],inactive
same,Potency,[9],inactive
same,Potency,[10],inactive
same,Potency,[7],inactive
CNCc1ccc(NC(=O)c2c[nH]c3c2C(=O)CCC3)cc1,Potency,[1],inactive
same,Potency,[2],inactive
same,Potency,[3],inactive
same,Potency,[4],1.72 µM (active)
same,Potency,[5],inactive
same,Potency,[6],inactive
same,Potency,[10],inactive
same,Potency,[7],inactive
same,Potency,[8],inactive
O=C(c1ccccc1)c1ccc(O)cc1,Potency,[2],inactive
same,Potency,[9],inactive
same,Potency,[3],inactive
same,Potency,[5],inactive
same,Potency,[6],inactive
same,Potency,[10],inactive
same,Potency,[7],inactive
same,Potency,[8],inactive
CCCCCCCCCCCCCCCC(=O)OCC,Potency,[1],inactive
same,Potency,[2],inactive
same,Potency,[9],inactive
same,Potency,[7],inactive
same,Potency,[8],inactive
CC(C)(C)NCC(O)COc1cccc2c1C[C@H](O)[C@H](O)C2 (some centres undefined),Potency,[1],inactive
same,Potency,[2],inactive
same,Potency,[9],inactive
same,Potency,[7],inactive
same,Potency,[8],inactive
CC(C)COC(=O)COc1cc(Cl)c(Cl)cc1Cl,Potency,[2],inactive
same,Potency,[9],inactive
same,Potency,[3],inactive
same,Potency,[4],inactive
same,Potency,[6],inactive
same,Potency,[10],inactive
same,Potency,[8],inactive
O=C(Nc1ccc(C(=O)O)c(O)c1)c1ccccc1,Potency,[1],27.5 µM (active)
same,Potency,[9],inactive
same,Potency,[3],inactive
same,Potency,[4],inactive
same,Potency,[7],inactive
same,Potency,[8],inactive
COc1cc(C(C)=O)ccc1OCCCN1CCC(c2noc3cc(F)ccc23)CC1,Potency,[9],inactive
same,Potency,[3],inactive
same,Potency,[4],inactive
same,Potency,[5],inactive
same,Potency,[7],inactive
Cc1cccc2sc(N)nc12,Potency,[2],inactive
same,Potency,[9],inactive
same,Potency,[3],inactive
same,Potency,[5],inactive
C=CC(=O)O,Potency,[2],inactive
same,Potency,[9],inactive
same,Potency,[3],inactive
same,Potency,[5],inactive
same,Potency,[7],inactive
same,Potency,[8],inactive
O=C(/C=C/c1ccc([N+](=O)[O-])cc1)c1ccccc1,Potency,[1],1.13 µM (active)
same,Potency,[2],61.3 µM (active)
same,Potency,[9],68.7 µM (active)
same,Potency,[7],inactive
same,Potency,[8],24.6 µM (active)
CCN(CC)CCOc1ccccc1C(=O)CCc1ccccc1,Potency,[1],inactive
same,Potency,[2],inactive
same,Potency,[3],inactive
same,Potency,[4],26.6 µM (active)
same,Potency,[5],inactive
same,Potency,[6],inactive
same,Potency,[10],inactive
same,Potency,[7],inactive
O=[N+]([O-])C1(Br)COCOC1,Potency,[1],25.2 µM (active)
same,Potency,[9],inactive
same,Potency,[4],inactive
same,Potency,[6],inactive
same,Potency,[10],inactive
CCN(CC)c1cccc(O)c1,Potency,[2],inactive
same,Potency,[9],inactive
same,Potency,[3],inactive
same,Potency,[4],55.6 µM (active)
same,Potency,[5],inactive
same,Potency,[6],inactive
same,Potency,[10],inactive
same,Potency,[8],inactive
CC(=O)c1ccc[nH]1,Potency,[1],inactive
same,Potency,[2],inactive
same,Potency,[9],inactive
same,Potency,[7],inactive
same,Potency,[8],inactive
CN(C)CC/C=C1\c2ccccc2Sc2ccc(Cl)cc21,Potency,[1],inactive
same,Potency,[4],inactive
same,Potency,[6],inactive
same,Potency,[7],inactive
CC(C)(O)CCc1ccccc1,Potency,[1],inactive
same,Potency,[2],inactive
same,Potency,[9],inactive
same,Potency,[5],inactive
same,Potency,[7],inactive
same,Potency,[8],inactive
COc1ccc(C)cc1,Potency,[1],inactive
same,Potency,[2],inactive
same,Potency,[9],inactive
same,Potency,[7],inactive
same,Potency,[8],inactive
CCCCCCCCCCCC(=O)OCC(O)CO (centres undefined),Potency,[2],inactive
same,Potency,[9],inactive
same,Potency,[3],inactive
same,Potency,[4],inactive
same,Potency,[5],inactive
same,Potency,[6],inactive
same,Potency,[10],inactive
same,Potency,[8],inactive
C[C@H](CS)C(=O)N1CCC[C@H]1C(=O)O,Potency,[2],inactive
same,Potency,[9],inactive
same,Potency,[3],inactive
same,Potency,[4],inactive
same,Potency,[7],inactive
same,Potency,[8],inactive
Cc1cc([N+](=O)[O-])ccc1N,Potency,[3],inactive
same,Potency,[4],inactive
same,Potency,[7],inactive
same,Potency,[8],inactive
